Test results: PubChem BioAssay (NCI)
The panel holds about 83,000 compounds, 20% with a hit somewhere; the sample as a whole holds those more often.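 Single-concentration screen, 48 h exposure, 96-well plates. Endpoint: percent growth. Below 10 = active.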 A number with no mark means an inactive call. Calls of active or inactive are those of the source.

What follows are molecules tested on NCI-H322M lung (assay: NCI-60 one-dose screen, 48 h (100 = growth as untreated, 0 = no growth, -100 = all killed)). Conditions: 10 µM unless noted.
Description: Growth inhibition of the NCI-H322M human Non-Small Cell Lung tumor cell line is measured as a screen for anti-cancer activity. Cells are grown in 96 well plates and exposed to the test compound for 48 hours. Compounds are tested at a single concentration, which is 10^-5 M for most compounds. The reported endpoint is percent growth (GI% or GIPRCNT), where numbers from 0 - 100% represent growth inhibition, and numbers from -100% - 0 represent cell death. For example, a value of 40 represents 60% growth inhibition. A value of 0 means no net growth occurred over the course of the experiment. A value of -40 indicates 40% of cells at the beginning of the experiment died by the end of the experiment. A value of -100 means all cells are dead at the end of the experiment.
NCI-60 Human Tumor Cell Lines Screen was performed using the standard one-dose NCI protocol, which is described in more detail at https://dtp.cancer.gov/discovery_development/nci-60/default.htm.
Compounds with GIPRCNT values below 10 were considered active. Activity score was based on GIPRCNT using the following formula: […]
Score is 0 for GIPRCNT values of 100 or above, 50 for GIPRCNT values of 0, and 100 for GIPRCNT values of -100.
`Nc1cc(-c2c[nH]c3ccc(Br)cc23)nc2cc(-c3c[nH]c4ccc(Br)cc34)nn12` showed a growth of 39.8%.
`O=C(Cn1cc(-c2ccccc2)nn1)Nc1nc(-c2ccc(Cl)cc2)cs1` was tested, and the growth was 100%.
With `NC(N)=Nc1ccc(Oc2cccc(NC(N)=Nc3ccc(I)cc3F)c2)cc1` the growth was 80.4%.
`CC(Nc1c(C#N)cnc2ccc(-c3cnc(N)nc3)cc12)c1ccccc1` (stereo not given) was tested, and the growth was 6.93% (active).
With `COc1ccc(OC)c(-c2nc(SCC(=O)c3ccc(Br)cc3)nc(Nc3ccc(S(N)(=O)=O)cc3)c2C#N)c1` the growth was 81.7%.
In the case of `CCNC(=O)Oc1ccc(/C(=C(/C)c2ccccc2)c2ccc(OCCN3CCCCCC3)cc2)cc1`, the growth is reported as 71.1%.
Work on `NC(N)=Nc1ccc(Oc2cccc(Nc3ccc(Cl)c(C(F)(F)F)c3)c2)cc1` yielded a growth of 61.9%.
In the case of `CCOc1ccccc1NC1=C(Cl)C(=O)c2nc(C)ccc2C1=O`, the growth is reported as 28.8%.
Molecule `CC1=CC(=O)C2=C(C)CC(OC(=O)CCc3ccccc3)[C@@H]3[C@H](OC(=O)[C@@H]3C)[C@@H]12` (stereo not given in full) has a growth of 96.8%.
Work on `NC(=O)c1cccc(C#CCNC[C@H]2C[C@@H](n3ccc4c(Cl)ncnc43)[C@H](O)[C@@H]2O)c1` yielded a growth of 94.2%.
Work on `Cc1cc(C)c(N2C(=O)CC(Nc3ccc(Cl)cc3Cl)C2=O)c(C)c1` (stereo not given) yielded a growth of 99.8%.
Molecule `COc1cc(OC)c(S(N)(=O)=O)cc1C(=O)/C=C/c1ccc(Cl)cc1` has a growth of 16.3%.
`Cn1ccnc1C(=O)/C=C/c1ccc(CNC(=O)c2ccc(F)cc2)cc1` was tested, and the growth was 29.7%.
`C[C@@H]1C[C@H]2C(=O)O[C@@H](C)C(NC(=O)[C@H](Cc3cc(F)cc(F)c3)NC(=O)Nc3ccc(C4CC4)cc3F)C(=O)N3CCC[C@H]3C(=O)N3CCCC[C@H]3C(=O)N[C@@H](CO)C(=O)N2C1` (stereo not given in full) gave a growth of 48.3%.
`COc1c(N2CC3CCCNC3C2)c(F)cc2c(=O)c(C(=O)N/N=C/c3ccc(Br)cc3)cn(C3CC3)c12` (stereo not given) showed a growth of 89%.
With `NC(=O)c1c(NC(=O)c2ccccc2C(F)(F)F)sc2c1CCC(=O)C2` the growth was 105%.
`Cn1ccnc1C(=O)/C=C/c1ccc(CNC(=O)c2ccc(S(F)(F)(F)(F)F)cc2)cc1` was tested, and the growth was 7.63% (active).
`CC(C)(C)n1nnnc1C(Nc1cccc2c1OCO2)c1cc2cccc3ccc4cccc1c4c32` (stereo not given) showed a growth of 96%.
With `O=C(NNc1nc2cc(F)c(F)cc2n2c(CN3CC4CNCC4C3)ccc12)c1ncccn1` (stereo not given) the growth was 27.8%.
In the case of `Nc1ncc(-c2ccc3ncnc(N4CCc5cc(F)c(F)cc54)c3c2)cn1`, the growth is reported as 33.1%.
With `O=C(Nc1ccc(Br)cc1)Nc1nc2ccc([N+](=O)[O-])cc2s1` the growth was 8.37% (active).
For `CC(=O)c1nnn(-c2c(C(=O)n3nc(C)cc3C)sc(=S)n2-c2ccccc2)c1C`, the growth was 107%.
`O=C(c1ccc(O)c(C(=O)N2Cc3ccc(OCCC[P+](c4ccccc4)(c4ccccc4)c4ccccc4)cc3C2)c1)N1Cc2cccc(F)c2C1` was tested, and the growth was 94.3%.
`CS(=O)(=O)Nc1cc(-c2ccc3ncc(C#N)c(N[C@H](CO)c4ccccc4)c3c2)cnc1Cl` showed a growth of 78.3%.
Molecule `CCCCCc1ccc(S(=O)(=O)Nc2cccc(-c3csc(NCCN4CCN(C)CC4)n3)c2)cc1` has a growth of 82.9%.
In the case of `COc1ccc2c(c1)c(CC(=O)[Se]CCC#N)c(C)n2C(=O)c1ccc(Cl)cc1`, the growth is reported as -3.57% (active).
Molecule `COc1ccccc1N1CCN(C2=CC(=O)C(C)=C(C)C2=O)CC1` has a growth of 112%.
`NS(=O)(=O)c1ccc(Nc2nc(SCC(=O)c3ccc(Cl)cc3)nc3c2CCCC3)cc1` was tested, and the growth was 87%.
Work on `CC1(C)CC[C@]2(C(=O)N3CCOCC3)CC[C@]3(C)C(=CC[C@@H]4[C@@]5(C)C/C(=C/c6ccccn6)C(=O)C(C)(C)[C@@H]5CC[C@]43C)[C@@H]2C1` yielded a growth of 103%.
Molecule `COc1ccc(-n2c(/C=C3\C(=O)Nc4ccccc43)ccc2CO)cc1` has a growth of 104%.
`Cc1cc(-c2ccc(Cl)cc2)n(Cc2nnc(SCC(=O)Nc3ccc(S(N)(=O)=O)cc3)n2C2CCCCC2)n1` was tested, and the growth was 97.2%.
`COc1cc(-c2nc(SCCC(C)C)nc(NNC(=O)c3ccncc3)c2C#N)cc(OC)c1OC` gave a growth of 64.6%.
In the case of `COc1ccc(C(=O)CSc2nc3c(c(Nc4ccc(S(N)(=O)=O)cc4)n2)CCCC3)cc1`, the growth is reported as 107%.
For `COc1ccccc1NCc1cccn1Cc1ccc(F)cc1`, the growth was 92.5%.
Work on `COc1cc2oc(-c3cccc(C(=O)N[C@@H](CC(C)C)C(=O)OC(C)(C)C)c3)cc(=O)c2c(OC)c1OC` yielded a growth of 90.4%.
`NS(=O)(=O)c1ccc(Nc2nc(SCc3ccccc3)nc3ccccc23)cc1` showed a growth of 88.7%.
For `CCn1c(SCC(=O)Nc2cccc(C(=O)/C=C/c3ccc(Br)cc3)c2)nc2ccccc2c1=O`, the growth was 94.3%.
Molecule `C=CCn1c(-c2nc3ccc(C(=C(C#N)C#N)c4ccccc4)cc3[nH]2)cc2cc(Br)ccc21` has a growth of 70.6%.
`COC(=O)c1[nH]nc2c1C1(C(=O)N(C)c3ccccc31)C(C#N)=C(N)O2` (stereo not given) gave a growth of 94.1%.
In the case of `Cc1c(Cl)cccc1S(=O)(=O)Nc1ccc2c(c1)C(=O)N(C1CCC(=O)NC1=O)C2=O` (stereo not given), the growth is reported as 88.8%.
